Screens: PubChem BioAssay, National Center for Advancing Translational Sciences (NCATS)
In the library only some 21% were active in any assay of this set; here they are far more common.
Pf growth 96h: Primary qHTS for delayed death inhibitors of the malarial parasite plastid, 96 hour incubation | P. falciparum luciferase reporter growth, 96 h | Potency, µM (top dose mostly 28.7 µM), without a hit: top-dose activity change, negative = inhibition, actives largely listed as inhibitors | 320,000 tested, 6.9% active; further: potency means the concentration at half of the fitted maximal effect; on the % scale 0 is the no-effect control and ±100 the full control effect
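Readout is luminescence from an integrated firefly luciferase in P. falciparum. Red cells, 2% hematocrit and 0.05% parasitemia final, were cultured with compound through two parasite generations (96 hours) at 37 C, 5% CO2.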
HCV inhibitor: qHTS Assay for Inhibitors of Hepatitis C Virus (HCV). Huh7.5.1 HCVcc-Cre infection, luciferase reporter, 44 h. Potency, µM (top dose mostly 41.8 µM), for inactives: at the top dose activity change, negative = inhibition, hits mostly inhibitors. 340,000 tested, 3.4% active. AID 651820, 2012; further: potency means the concentration at half of the fitted maximal effect; on the % scale 0 is the no-effect control and ±100 the full control effect
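Compounds are dispensed onto cells plated 4 h earlier at 1,000 per well, with HCVcc-Cre virus (about 0.5 moi) added next. Following 44 h of culture, luminescent signal is measured for 15 sec after 15 min with substrate at room temperature.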
Pf growth 48h: Primary qHTS for delayed death inhibitors of the malarial parasite plastid, 48 hour incubation | P. falciparum luciferase growth in erythrocytes, 48 h | Potency, µM (doses to about 28.7 µM), for the others: top-dose activity change, negative = inhibition, usual class: inhibitors | 310,000 tested, 5.9% active | AID 504832, 2011; further: potency means the concentration at half of the fitted maximal effect; on the % scale 0 is the no-effect control and ±100 the full control effect
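First compound was added to culture medium, then infected red cells at 0.1% parasitemia and 2% hematocrit (final). After incubation at 37 C under 5% CO2, luciferase detection reagent was dispensed and light output recorded.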
Cycloheximide cs: Cycloheximide Counterscreen for Small Molecule Inhibitors of Shiga Toxin; 300,000 tested, 12% active; max response, %; cell reporter, cycloheximide protein synthesis inhibition counterscreen; in the data active means max response mostly above about 13%, no sharp cut-off; inactive means mostly below about 14%; further: read at 38.3 µM for the half of the compounds with a filed dose; 0% is about no effect
Shiga toxin inh: A qHTS for Small Molecule Inhibitors of Shiga Toxin; Vero cells, Shiga toxin protein synthesis inhibition reporter; inhibition, % at 38.7 µM; 290,000 tested, 9.2% active; AID 2315, 2010; in the data active means inhibition mostly above about 28%, no sharp cut-off; inactive means mostly below about 43%; further: 0% is about no effect
AMA1 RON2 block: qHTS for Inhibitors of AMA1-RON; Towards Development of Antimalarial Drug Lead: Primary Screen; Plasmodium falciparum AMA1 (3D7) - RON2 peptide interaction; AlphaScreen AMA1-biotinylated RON2 peptide binding; Potency, µM (titrated, usually from 58.2 µM), inactives show at the highest dose activity change, negative = inhibition, hits mostly inhibitors; 360,000 tested, 0.2% active; AID 720542, 2013;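 further: potency means the concentration at half of the fitted maximal effect; 0% = vehicle wells and -100% = peptide control; nearly all actives have a fitted effect of over 45% in size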
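AMA1 (3D7) with his tag at 25 nM final met compounds first, then biotinylated RON2 peptide at 25 nM; detection used donor plus acceptor beads, 10 µg/mL apiece, read by AlphaScreen after 30 min at room temperature.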
An asterisk follows results filed as active; i = inactive; ? = inconclusive; / = no result shown; + = active, no number; [ ] = remark or other dose. Unless noted, the call rests on the fitted dose curve; in most records, active means well fitted curve in the direction sought with a large enough effect; inconclusive means small, poorly fitted or top-dose-only effect, or another doubt; inactive means no such curve, though single readings can be large; an effect the other way counts as inactive or inconclusive.

SMILES	Pf growth 96h	HCV inhibitor	Pf growth 48h	Cycloheximide cs	Shiga toxin inh	AMA1 RON2 block
COc1ccc(OC)c(-c2nnc(-c3ccc(C)o3)o2)c1	183.1%	?	10.4µM*	35.9*	74.7	-2.2%
COc1cccc(C(=O)Nc2cccc(C(=O)N3CCOCC3)c2)c1	/	5.3%	20.0%	9.5	2.1	-11.8%
CCOC(=O)c1c(NC(C)=O)sc2c(O)cccc12	9.8%	9.8%	/	-1.2	-9.9	1.2%
COc1ccc(C2SCCN2C(=S)Nc2cccc(C(F)(F)F)c2)cc1 (configuration not stated)	9.28µM*	29.5%	2.33µM*	-2.1	-3.6	6.5%
Nn1c(SCc2cccc(F)c2)nnc1-c1cccnc1	81.8%	1.3%	55.7%	13.9	24.4	17.1%
CCOc1ccccc1Nc1nc(-c2sc(C)nc2C)cs1	-1.9%	?	?	18.6*	47.8*	?
CC(C)(C)C(=O)Nc1ccc(/C=C/C(=O)c2ccco2)cc1	?	-5.7%	-0.8%	25.1*	/	-0.2%
CCCN(CCC)CCNC(=O)Cn1cc2c(n1)-c1c(oc(C(=O)N3CCCC3)c1C)CC2	/	/	/	/	/	90.3%
O=C(O)c1ccccc1-c1nc2ccccc2[nH]1	?	10.8%	23.8%	1.5	39.4	3.0%
Cc1cc(C)n(C(=O)CNC(=O)c2ccc(C(C)(C)C)cc2)n1	24.1%	?	17.3%	34.2*	24.4	24.2%
Cc1ccc2nc3c(cc(C(=O)NCCc4ccccc4)c(=N)n3CCCN3CCOCC3)c(=O)n2c1	?	?	?	-4.1	3.5	-6.2%
CC(=O)c1c(C)[nH]c(C(=O)Nc2nc(-c3ccc(-c4ccccc4)cc3)cs2)c1C	7.38µM*	?	8.28µM*	10.9	64.2*	-2.4%
Nc1ccc(C(=O)Nc2ccc(OC(F)(F)C(F)F)c(NC(=O)c3ccc(N)cc3)c2)cc1	?	6.31µM*	-28.8%	17.5*	16.5	-11.0%
CC[n+]1c(/C=C2/C=C(C)CC(C)C2)sc2ccccc21 (configuration not stated)	?	3.55µM*	?	-4.0	3.1	-14.7%
Cc1cc(C)c(S(=O)(=O)/N=C2/C=C(Sc3ncn[nH]3)C(=O)c3ccccc32)cc1C	10.4µM*	?	1.65µM*	32.6*	48.3*	-26.1%
O=C(O)Cc1coc2cc3c(cc12)CCC3	105.8%	-7.4%	?	-1.5	-7.3	3.8%
Cc1ccc(NC(=O)C[n+]2cc(-c3ccc(C)cc3)n3c2CCC3)cc1	1.85µM*	?	6.57µM*	-1.9	-4.1	0.0%
Cc1ccc(C(=O)NCC(=O)OCc2c(F)cccc2Cl)cc1	43.0%	4.7%	27.8%	/	/	-13.5%
CO/N=C1\CN(c2nc3c(cc2F)c(=O)c(C(=O)O)cn3C2CC2)CC1CN (configuration not stated)	1.69µM*	/	1.9µM*	/	/	/
O=C(CCN1C(=O)c2ccccc2C1=O)Nc1ccc2c(c1)OCCO2	/	12.7%	19.5%	18.1*	+	36.8%
O=C(NCCN1CCCC1)c1cc(-c2ccncc2)nc2ccc(S(=O)(=O)N3CCOCC3)cc12	?	-27.6%	11.7µM*	-2.7	3.8	4.9%
O=C1/C(=C/c2ccc(N3CCCC3)cc2)NC(=S)N1C1CC1	-75.9%	?	/	19.0	23.6	-1.8%
CS(=O)(=O)c1ccc2nc(NC(=O)c3ccccc3Cl)sc2c1	?	-2.0%	9.4%	15.4*	59.2*	?
O=C(NCc1cccnc1)c1ccc(Br)o1	0.8%	25.8%	15.0%	/	/	29.1%
COCCN1CCN(C(=O)c2ccc3oc(CCc4ccccc4)nc3c2)CC1	-17.2%	/	26.7%	23.4*	35.1	9.5%
SMILES	Pf growth 96h	HCV inhibitor	Pf growth 48h	Cycloheximide cs	Shiga toxin inh	AMA1 RON2 block
Cc1cc(C)n(-c2ccccc2C#N)n1	?	8.6%	0.0%	9.4	16.1	0.0%
Cc1c([N+](=O)[O-])cc(C(=O)Nc2ccc3ncccc3c2)cc1[N+](=O)[O-]	35.4%	?	?	-0.9	/	13.3%
Cc1cc(OC(=O)c2ccc(S(=O)(=O)N(C)C)cc2)c([N+](=O)[O-])c(=O)[nH]1	26.9%	6.6%	8.4%	9.1	-10.1	-1.6%
COc1ccccc1NS(=O)(=O)c1ccc(Cl)c(NC(=O)c2sc3cc(Cl)ccc3c2Cl)c1	-7.4%	-16.5%	-29.4%	-2.8	-7.5	-0.1%
O=C(Nc1ccccc1-c1ccccc1)c1cnccn1	?	?	/	14.4*	53.6	18.8%
Cc1cc(C(=O)Nc2nnc(C(F)(F)F)s2)cs1	59.4%	-11.9%	35.7%	18.2*	8.7	15.4%
Cc1ccc(C2=CC(c3ccccc3)n3ncnc3N2)cc1 (configuration not stated)	/	-10.1%	/	/	/	8.5%
COc1ccc(NCc2nn(CC(=O)c3ccc(Br)cc3)c3[n+]2CCCCC3)cc1	?	1.8%	1.85µM*	25.7	32.2	?
COc1ccccc1NC(=O)c1ccccc1NC(=O)c1ccccn1	?	0.5%	-7.9%	/	/	25.2%
O=C(c1cc2n(n1)C(C(F)(F)F)CC(c1ccco1)N2)N1CCc2ccccc2C1 (configuration not stated)	/	-13.6%	?	-1.0	-11.4	-6.9%
Cc1ccc(C(=O)Nc2nc(=O)n(C(=O)c3ccccc3Cl)s2)cc1	41.6%	10.7%	/	30.8*	48.6*	7.3%
O=C(COC(=O)C1CCC1)NCc1ccc(Cl)cc1Cl	9.6%	19.4%	10.0%	/	/	10.5%
CCCNC(=O)C1(C)CCN(CCOc2ccc(Cl)cc2)C1 (configuration not stated)	/	/	/	/	/	0.6%
Cc1ccc(C(C)C)c(OCCNC(=O)c2cncc(Br)c2)c1	?	-11.7%	?	1.8	11.9	13.9%
COc1nc2cc(C)ccc2cc1-c1noc(-c2cccnc2)n1	?	/	/	-4.9	29.3	/
COc1ccc(C(=O)NCC(=O)n2nc(C)cc2C)cc1OC	/	-5.3%	6.1%	-5.7	-3.3	4.2%
O=C(CNC(=O)c1sc2ccccc2c1Cl)Nc1ccccc1F	39.0%	9.5%	2.7%	/	/	0.8%
CCCCCC(=O)N1CC2(CC(c3cccc(NC(=O)COc4ccc(Cl)cc4)c3)=NO2)C[C@@H]1C(N)=O (some centres not stated)	13.1µM*	?	10.4µM*	-1.6	-6.0	5.5%
CC1(C(=O)N/N=C/c2ccc([N+](=O)[O-])o2)CC1(Br)Br (configuration not stated)	10.4µM*	?	?	-3.7	13.4	8.9%
Cc1cccc(NC(=O)c2cc(NC(=O)c3ccco3)ccc2N2CCCCC2)c1	?	17.3%	4.65µM*	-1.4	-12.4	-0.3%
Clc1cccc2c1Sc1ccccc1CC2N1CCNCC1 (configuration not stated)	10.4µM*	10µM*	?	-9.8	-25.0	-15.6%
Cc1cccc(N2CCN(S(=O)(=O)c3cc(-c4cc(C)no4)ccc3C)CC2C)c1 (configuration not stated)	47.3%	3.98µM*	?	-3.1	-6.4	-8.8%
